Many of the other results were omitted from the sample, so hits are more common in it than they were.
MITF inh – MITF inhibition | TRPM1 promoter luciferase, luminescence, 24 h | inhibition, % (no concentration beside the values) | 37,000 compounds, 0.28% hits | AID 2240; in the data active = inhibition above about 85%;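 also: human melanocyte line stably carrying TRPM1 promoter luciferase reporter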
NOMO-1 viab – STK33 inhibitor candidate reducing NOMO-1 cell viability; NOMO-1 AML viability, CellTiter-Glo luminescence, 72 h; inhibition, % (test concentration not listed); 37,000 compounds, 7.5% hits; AID 2330; in the data active = inhibition above about 80%
STK33 kin inh – inhibitors of human STK33 kinase | Q9BYT3 | ADP-Glo luminescence, MBP substrate | inhibition, % at 12.5 µM | 27,000 compounds, 0.44% hits | AID 2322; in the data active = inhibition above about 20%
Target sequence (Q9BYT3 whole entry, looked up): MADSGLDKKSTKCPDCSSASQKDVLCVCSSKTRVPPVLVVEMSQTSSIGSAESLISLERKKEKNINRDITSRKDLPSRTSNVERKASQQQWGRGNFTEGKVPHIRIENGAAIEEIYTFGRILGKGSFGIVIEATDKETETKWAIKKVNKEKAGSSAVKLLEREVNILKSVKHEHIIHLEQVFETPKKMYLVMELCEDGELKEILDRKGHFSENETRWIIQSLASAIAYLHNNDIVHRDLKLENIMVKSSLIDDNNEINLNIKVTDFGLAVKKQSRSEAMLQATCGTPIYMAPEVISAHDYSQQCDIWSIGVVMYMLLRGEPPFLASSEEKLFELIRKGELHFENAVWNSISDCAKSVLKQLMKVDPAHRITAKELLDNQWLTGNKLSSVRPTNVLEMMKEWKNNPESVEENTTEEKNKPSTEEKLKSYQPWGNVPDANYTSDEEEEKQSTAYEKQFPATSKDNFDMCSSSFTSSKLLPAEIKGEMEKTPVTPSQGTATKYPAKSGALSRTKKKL
mut p53 react – restores mutant p53 pathway signaling in SW480 cells. SW480 PUMA-promoter luciferase, p53 mutant reactivation. activation, % at 9.98 µM. 28,000 compounds, 1.5% hits. AID 624151; in the data active = activation above about 52%
* marks the source's active call; other numbers are inactive results; nt = not tested or not shown.

SMILES	MITF inh	NOMO-1 viab	STK33 kin inh	mut p53 react
COc1ccccc1NC(=O)c1c(NCc2ccc(C)o2)sc2c1CCC2	4.3	26.9	0.5	21.9
CC(=O)Oc1ccc(C(=O)Nc2ccc(S(=O)(=O)Nc3nccs3)cc2)cc1	-8.9	27.8	2.5	-17.8
COc1cc2c(cc1NC(=O)CSc1nnnn1C)oc1ccccc12	-66.8	51.3	1.0	146.8*
COc1ccc(OCC(=O)Nc2ccccc2OC(F)F)cc1	-26.9	-9.0	-3.8	64.7*
O=C(CSc1nnc(-c2ccccc2)o1)Nc1cccc(Br)c1	-68.2	6.8	3.3	101.9*
COc1cc(C2OC[C@@H]3[C@@H](c4cc(OC)c(O)c(OC)c4)OC[C@H]23)cc(OC)c1O (some centres not stated)	-18.5	14.1	8.3	18.8
COC(=O)c1ccc(NC(=O)CN(c2cc(Cl)c(Cl)cc2Cl)S(C)(=O)=O)cc1	6.1	61.2	3.8	-24.5
Cc1cc(C(=O)Nc2cccc3c2O[C@@H](CN(C)Cc2ccc(Cl)c(Cl)c2)[C@@H](C)CN([C@H](C)CO)C3=O)n(C)n1	26.4	92.3*	nt	nt
CC(C)(C)c1ccc(OCC(O)Cn2cnc3ccccc32)cc1 (configuration not stated)	29.8	93.1*	-1.4	-10.0
Cc1cccc(OCC(=O)Nc2cccc(-c3nc4ccccc4s3)c2)c1C	-1.5	-4.5	2.3	95.1*
C[C@@H]1CN([C@@H](C)CO)C(=O)c2cc(NC(=O)CCCCCC(=O)Nc3ccccc3N)ccc2O[C@H]1CN(C)Cc1ccccc1	11.9	18.2	nt	nt
Cc1ccc(S(=O)(=O)Nc2ccc3c(c2)CC(=O)N([C@@H](C)CO)C[C@H](C)[C@H](CN(C)Cc2ccc(Oc4ccccc4)cc2)O3)cc1	9.7	120.4*	6.6	nt
Cc1ccc(NC(=O)COc2ccc(I)cc2)c(C(=O)O)c1	-11.1	15.4	0.4	-16.1
Cc1c(NC(=O)COc2ccc(C(C)C)cc2)cccc1C(=O)O	-62.1	-1.2	-5.8	36.0
C[C@H]1CN([C@@H](C)CO)C(=O)Cc2cc(NC(=O)NC3CCCCC3)ccc2O[C@H]1CN(C)Cc1ccc(C(F)(F)F)cc1	23.0	34.4	4.6	-2.7
O=C(NCC12CC3CC(CC(C3)C1)C2)c1ccccc1	-15.9	45.5	nt	nt
Cc1ccc2nc(-c3ccc(NC(=O)[C@@H]4CCCC[C@@H]4C(=O)O)cc3)sc2c1	nt	nt	nt	-1.7
COC(=O)Nc1nc2ccc(SC(C)C)cc2[nH]1	4.1	118.1*	-8.9	-15.8
C[C@@H]1CN([C@H](C)CO)C(=O)Cc2cc(NC(=O)C3CCCCC3)ccc2O[C@@H]1CN(C)Cc1ccc(-c2ccccc2)cc1	15.8	112.9*	-0.1	nt
COc1c(O[C@@H]2O[C@H](CO)[C@@H](O)[C@H](O)[C@H]2O)cc2oc(-c3ccc(O)cc3)cc(=O)c2c1O	-71.3	83.9*	18.7	nt
COc1ccc(-c2nc3ccccc3o2)cc1NC(=O)COc1ccc(C(C)C)cc1	15.3	-0.2	-0.9	42.2
CC1OC(OC(=O)C2=CC3(O)CC(C)(C)CC34C(C)CCC24)C(O)C(O)C1O (configuration not stated)	8.1	-6.6	1.8	-2.0
Cc1cccc(NC(=O)CSc2nnc(-c3ccc(N)cc3)n2C)c1	13.3	40.1	3.3	-18.8
C[C@H]1CN([C@@H](C)CO)C(=O)c2cc(NC(=O)Nc3ccc(F)cc3)ccc2O[C@@H]1CN(C)S(=O)(=O)c1cccs1	-14.3	24.6	5.0	-6.3
CCc1ccc(OCC(=O)Nc2ccccc2C(=O)OC)c(Br)c1	-19.1	-26.1	0.9	58.7*
SMILES	MITF inh	NOMO-1 viab	STK33 kin inh	mut p53 react
C[C@H]1CN([C@@H](C)CO)C(=O)c2cc(NC(=O)Cc3ccccc3)ccc2O[C@H]1CN(C)Cc1ccncc1	3.6	92.4*	-1.3	nt
C=CCn1c(=S)sc2c(SCC(N)=O)ncnc21	nt	nt	nt	8.7
Cn1c(SCC(=O)Nc2ccc(Cl)cc2Cl)nnc1-c1ccc(Cl)cc1	9.9	9.8	-0.1	3.8
COc1ccccc1COc1ccc2c3c(c(=O)oc2c1C)CCCCC3	-56.8	86.8*	nt	nt
OC(COCc1ccccc1)Cn1c2ccccc2c2ccccc21 (configuration not stated)	4.9	88.7*	nt	nt
C[C@H]1CN([C@@H](C)CO)C(=O)Cc2cc(NC(=O)CCCCCC(=O)Nc3ccccc3N)ccc2O[C@@H]1CN(C)Cc1ccc(Cl)c(Cl)c1	12.7	92.1*	nt	nt
COc1ccc(NC(=O)CSc2nnc(N)s2)c(OC)c1	3.0	-11.4	3.0	6.0
N#CCC(=O)N=Cc1ccc(Cl)cc1Cl	2.7	5.7	nt	nt

Compound activity deposited in PubChem BioAssay by Broad Institute.
